Among the data in PubChem BioAssay AID1508601 (ICCB-Longwood Screening Facility, Harvard Medical School, 2020) are nuclei count, normalised and p53-positive nuclei, normalised values, retold here.

Where “and” joins values, the source holds several entries; their conditions need not be identical. Identical values can stand only once. Among all 5,700 compounds or so, about 85 (1%) were called active. Cut-off read from the data, not from the text of the source: active = p53-positive nuclei above about 36% (passing the limit was not always enough); inactive = the rest. Only a selection was taken, and actives are over-represented in it overall.

A short description of experiment [1]: p53 stabilisation in HPV-positive human cells, imaging, p53-positive nuclei imaging, 24 h, 48 h (AID 1508601). The note with it: 24/48 h.
Experiment [2] concerns the target Cellular tumor antigen p53 (Homo sapiens) (UniProt P04637). The description is as above. The note with it: 24/48 h, stronger effect = higher value.
Where [3] appears, read: measured here: cell number at 24 h, Library stock concentration: 80 uM.
Setting [4] is: measured here: cell number at 24 h, Library stock concentration: 400 uM.
Setting [5] is: measured here: cell number at 24 h, Library stock concentration: 2 mM.
[6] abbreviates: measured here: cell number at 24 h, Library stock concentration: 3.33 mM.
[7] abbreviates: measured here: cell number at 24 h, Library stock concentration: 10 mM.
The mark [8] stands for this setting: measured here: cell number at 48 h, Library stock concentration: 80 uM.
The mark [9] stands for this setting: measured here: cell number at 48 h, Library stock concentration: 400 uM.
Where [10] appears, read: measured here: cell number at 48 h, Library stock concentration: 2 mM.
Setting [11] is: measured here: cell number at 48 h, Library stock concentration: 3.33 mM.
Setting [12] is: measured here: cell number at 48 h, Library stock concentration: 10 mM.
Setting [13] is: Library stock concentration: 80 uM.
Where [14] appears, read: Library stock concentration: 400 uM.
The mark [15] stands for this setting: Library stock concentration: 2 mM.
[16] abbreviates: Library stock concentration: 3.33 mM.
Setting [17] is: Library stock concentration: 10 mM.
Where [18] appears, read: measured here: p53 positive nuclei at 24 h, Library stock concentration: 80 uM.
[19] abbreviates: measured here: p53 positive nuclei at 24 h, Library stock concentration: 400 uM.
[20] abbreviates: measured here: p53 positive nuclei at 24 h, Library stock concentration: 2 mM.
[21] abbreviates: measured here: p53 positive nuclei at 24 h, Library stock concentration: 3.33 mM.
[22] abbreviates: measured here: p53 positive nuclei at 24 h, Library stock concentration: 10 mM.

Sequence of Cellular tumor antigen p53 (Homo sapiens) (P04637 whole entry, looked up): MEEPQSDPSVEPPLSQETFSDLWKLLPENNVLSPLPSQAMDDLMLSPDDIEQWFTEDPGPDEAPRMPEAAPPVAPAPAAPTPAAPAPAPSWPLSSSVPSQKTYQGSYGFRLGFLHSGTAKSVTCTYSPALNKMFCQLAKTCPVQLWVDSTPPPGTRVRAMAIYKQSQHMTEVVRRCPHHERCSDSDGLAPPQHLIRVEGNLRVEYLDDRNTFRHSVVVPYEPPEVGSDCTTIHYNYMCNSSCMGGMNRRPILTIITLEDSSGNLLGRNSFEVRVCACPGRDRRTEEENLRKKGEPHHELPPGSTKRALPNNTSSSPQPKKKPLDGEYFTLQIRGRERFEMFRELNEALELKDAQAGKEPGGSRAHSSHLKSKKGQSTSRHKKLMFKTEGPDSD

For `CC(=O)N[C@@H](CC(C)C)C(=O)N1CCC(n2cc(C(C)(C)N)nn2)CC1`, the nuclei count, normalised in experiment [1] (measured here: cell number at 24 h, concentration not given here) is 104%; in experiment [1] (measured here: cell number at 48 h, concentration not given here) it was 109%. In addition, the p53-positive nuclei, normalised in experiment [2] (concentration not given here) was -0.0832% (inactive); in experiment [2] (measured here: p53 positive nuclei at 24 h, concentration not given here), 0.155%.
Turning to `Cc1nc(Nc2n[nH]c3c2CN(C(=O)NC(CN(C)C)c2ccccc2)C3(C)C)c2sccc2n1` (centres undefined), the nuclei count, normalised in experiment [1] (measured here: cell number at 24 h, Library stock concentration: 46 uM) came to 105%; in experiment [1] (setting [3]), 95.1%; in experiment [1] (measured here: cell number at 24 h, Library stock concentration: 278 uM), 96.3%; in experiment [1] (setting [4]), 85.6%; in experiment [1] (measured here: cell number at 24 h, Library stock concentration: 1.67 mM), 75.5%; in experiment [1] (setting [5]), 66.2%. In addition, the nuclei count, normalised in experiment [1] (setting [6]) was 47.2%; in experiment [1] (setting [7]), 45.2% and 45.1%; in experiment [1] (measured here: cell number at 48 h, Library stock concentration: 46 uM), 108%; in experiment [1] (setting [8]), 96.4%; in experiment [1] (measured here: cell number at 48 h, Library stock concentration: 278 uM) it was 99.1%; in experiment [1] (setting [9]) it was 92.2%. For the same compound, the nuclei count, normalised in experiment [1] (measured here: cell number at 48 h, Library stock concentration: 1.67 mM) is 72.1%; in experiment [1] (setting [10]), 63.4%; in experiment [1] (setting [11]), 37.3%; in experiment [1] (setting [12]), 32.4% and 35.1%. Besides, the p53-positive nuclei, normalised in experiment [2] (Library stock concentration: 46 uM) is -0.184% (inactive); in experiment [2] (setting [13]) it was -0.159% (inactive); in experiment [2] (Library stock concentration: 278 uM) it was -0.101% (inactive); in experiment [2] (setting [14]), -0.117% (inactive); in experiment [2] (Library stock concentration: 1.67 mM), 0.691% (inactive); in experiment [2] (setting [15]), 2.71% (inactive). In addition, the p53-positive nuclei, normalised in experiment [2] (setting [16]) is 69.1% (active); in experiment [2] (setting [17]), 18.9% (inactive) and 1.61% (inactive); in experiment [2] (measured here: p53 positive nuclei at 24 h, Library stock concentration: 46 uM), 0.116%; in experiment [2] (setting [18]), -0.151%; in experiment [2] (measured here: p53 positive nuclei at 24 h, Library stock concentration: 278 uM) it was -0.0682%; in experiment [2] (setting [19]), 0.0839%. Besides, the p53-positive nuclei, normalised is 1.31% in experiment [2] (measured here: p53 positive nuclei at 24 h, Library stock concentration: 1.67 mM); 2.05% in experiment [2] (setting [20]); 6.89% in experiment [2] (setting [21]); 1.74% and 0.752% in experiment [2] (setting [22]).
In the case of `CC(C)CC(=O)Nc1n[nH]c2c1CN(C(=O)C1CCN(C)CC1)C2(C)C`, the nuclei count, normalised is 90.1% in experiment [1] (setting [3]); 79.8% in experiment [1] (setting [4]); 61% in experiment [1] (setting [5]); 45.9% in experiment [1] (setting [6]); 39.3% in experiment [1] (setting [7]); 91.5% in experiment [1] (setting [8]). Also, the nuclei count, normalised turned out to be 71.9% in experiment [1] (setting [9]), 44.9% in experiment [1] (setting [10]), 31.6% in experiment [1] (setting [11]) and 23.2% in experiment [1] (setting [12]). Besides, the p53-positive nuclei, normalised is -0.0742% (inactive) in experiment [2] (setting [13]); 0.409% (inactive) in experiment [2] (setting [14]); 5.57% (inactive) in experiment [2] (setting [15]); 45.4% (inactive) in experiment [2] (setting [16]); 3.79% (inactive) in experiment [2] (setting [17]); -0.129% in experiment [2] (setting [18]). In addition, the p53-positive nuclei, normalised in experiment [2] (setting [19]) was 0.453%; in experiment [2] (setting [20]) it was 0.779%; in experiment [2] (setting [21]), 13.5%; in experiment [2] (setting [22]), 0.472%.
For `CCCCCOC(=O)Nc1nc(=O)n(C2OC(C)C(O)C2O)cc1F` (centres undefined), the nuclei count, normalised in experiment [1] (setting [6]) amounted to 99.3%; in experiment [1] (setting [11]) it was 102%. For the same compound, the values for the p53-positive nuclei, normalised in experiment [2] (setting [16]) and in experiment [2] (setting [21]) were -0.587% (inactive) and -0.329%, respectively.
For the compound `CCC(=O)O[C@@]1(C(=O)CCl)C(C)C[C@H]2[C@@H]3CC(F)C4=CC(=O)C=C[C@]4(C)[C@]3(F)C(O)C[C@@]21C` (some centres undefined), the nuclei count, normalised in experiment [1] (setting [6]) was 104%; in experiment [1] (setting [11]), 97.5%. Further, the p53-positive nuclei, normalised was -0.166% (inactive) in experiment [2] (setting [16]) and -0.278% in experiment [2] (setting [21]).
As for `CCCCN(Cc1ccc(C(=O)NO)cc1)C(=O)Nc1ccccc1`, the nuclei count, normalised was 103% in experiment [1] (setting [3]); 99.5% in experiment [1] (setting [4]); 114% in experiment [1] (setting [5]); 118% in experiment [1] (setting [6]); 74.8% in experiment [1] (setting [7]); 109% in experiment [1] (setting [8]). Also, the nuclei count, normalised turned out to be 101% in experiment [1] (setting [9]), 99.5% in experiment [1] (setting [10]), 90.2% in experiment [1] (setting [11]) and 67.8% in experiment [1] (setting [12]). For the same compound, the p53-positive nuclei, normalised was -0.143% (inactive) in experiment [2] (setting [13]); 0.163% (inactive) in experiment [2] (setting [14]); 0.295% (inactive) in experiment [2] (setting [15]); 0.281% (inactive) in experiment [2] (setting [16]); 5.72% (inactive) in experiment [2] (setting [17]); -0.0551% in experiment [2] (setting [18]). Also, the p53-positive nuclei, normalised is -0.12% in experiment [2] (setting [19]), 0.226% in experiment [2] (setting [20]), 0.149% in experiment [2] (setting [21]) and 13.7% in experiment [2] (setting [22]).
`COc1ccc(Cn2ccc3ccc(C(=O)NO)cc32)cc1`: the nuclei count, normalised in experiment [1] (setting [3]) was 107%; in experiment [1] (setting [4]) it was 107%; in experiment [1] (setting [5]) it was 105%; in experiment [1] (setting [6]), 105%; in experiment [1] (setting [7]), 101%; in experiment [1] (setting [8]) it was 107%. Further, the nuclei count, normalised worked out at 99.6% in experiment [1] (setting [9]), 98.8% in experiment [1] (setting [10]), 88.9% in experiment [1] (setting [11]) and 95.1% in experiment [1] (setting [12]). For the same compound, the p53-positive nuclei, normalised was -0.106% (inactive) in experiment [2] (setting [13]); -0.0148% (inactive) in experiment [2] (setting [14]); -0.164% (inactive) in experiment [2] (setting [15]); 0.097% (inactive) in experiment [2] (setting [16]); -0.0788% (inactive) in experiment [2] (setting [17]); -0.0424% in experiment [2] (setting [18]). Further, the p53-positive nuclei, normalised was -0.00427% in experiment [2] (setting [19]), 0.00889% in experiment [2] (setting [20]), -0.209% in experiment [2] (setting [21]) and 0.0845% in experiment [2] (setting [22]).
